# Results: PubChem BioAssay (NCATS)
# Values without a mark were called inactive. Results filed as inconclusive are left out. A call without a number means that no potency is given here. Calls of active or inactive are those of the source. Unless noted, calls come from the whole dose curve; as a rule, active = well fitted curve in the direction sought with a large enough effect; inconclusive = small, poorly fitted or top-dose-only effect, or another doubt; inactive = no such curve, though single readings can be large; an effect the other way counts as inactive or inconclusive.
# Columns and labels:
# [1] = target: Rap guanine nucleotide exchange factor 4 (Homo sapiens) (UniProt Q8WZA2); experiment: Confirmatory qHTS for antagonist of cAMP-regulated guanine nucleotide exchange factor 4 (EPAC2) (AID 1645885); note: nearly all actives have a fitted effect of over 25% in size; note: potency is the fitted concentration of half-maximal effect
# [2] = target: Rap guanine nucleotide exchange factor 3 (Homo sapiens) (UniProt O95398); experiment: Counterscreen qHTS for antagonist of cAMP-regulated guanine nucleotide exchange factor 3 (EPAC1) (AID 1645888);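 note: fluorescence loss as bound BODIPY-GDP is released from Rap1B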
# How it was run: (§1)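 Rap1B–BODIPY-GDP (250 nM) with 50 uM GDP; compounds pin-transferred to 9.74 nM–152 uM final (activator) or from 7.32 nM upwards (inhibitor). Fluorescence Ex/Em 480/540 nm read at 5 and 30 min, then after adding cAMP or buffer, at room temperature.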
# [3] = target: Rap guanine nucleotide exchange factor 3 (Homo sapiens) (UniProt O95398); experiment: Counterscreen qHTS for agonist of cAMP-regulated guanine nucleotide exchange factor 3 (EPAC1) (AID 1645889); note: nearly all actives have a fitted effect of over 40% in size; note: potency is the fitted concentration of half-maximal effect
# How it was run: as §1
# [4] = target: Rap guanine nucleotide exchange factor 4 (Homo sapiens) (UniProt Q8WZA2); experiment: Confirmatory qHTS for agonist of cAMP-regulated guanine nucleotide exchange factor 4 (EPAC2) (AID 1645884);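 note: nucleotide exchange releases bodipy-GDP from Rap1 and this lowers its fluorescence; potency is the fitted concentration of half-maximal effect; nearly all actives have a fitted effect of over 65% in size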
# [5] = target: Cytochrome P450 3A4 (Homo sapiens) (UniProt P08684); experiment: qHTS Assay for Inhibitors and Substrates of Cytochrome P450 3A4 (AID 884); note: potency is the fitted concentration of half-maximal effect; nearly all actives have a fitted effect of over 50% in size
# How it was run: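 20 nM human CYP3A4 with 25 uM Luciferin-PPXE (at KM) in 200 mM KPO4, preincubated 10 min with compound; NADPH regeneration started a 60 min RT reaction. Luciferin detected by luminescence, normalized to 57 uM ketoconazole as full inhibition.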
# [6] = target: Cytochrome P450 3A4 (Homo sapiens) (UniProt P08684); experiment: qHTS Assay for Activators of Cytochrome P450 3A4 (AID 885); note: nearly all actives have a fitted effect of over 65% in size
# How it was run: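 20nM CYP3A4 + 25uM Luciferin-PPXE (=KM), 200mM KPO4; cpd 10 min RT; NADPH regen, 60 min RT; stop w/ detection buffer, 20 min; luminescence. Normalized to 57 uM ketoconazole.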
# [7] = target: Ubiquitin carboxyl-terminal hydrolase 1 (Homo sapiens) (UniProt O94782); experiment: Inhibitors of USP1/UAF1: Pilot qHTS (AID 504865);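 note: rhodamine fluorescence freed from ubiquitin-rhodamine substrate followed over time; top concentration of the series differs between compounds; nearly all actives have a fitted effect of over 35% in size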
# How it was run: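 In 50mM HEPES pH 7.8 containing 0.5mM EDTA, 1mM TCEP, 0.1 mg/ml BSA and 0.01% Tween-20, 1nM USP1/UAF1 is exposed to compound for 15 min, then Ub-Rho (150nM final) is added and fluorescence is read over time.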
# [8] = target: DNA dC->dU-editing enzyme APOBEC-3G (Homo sapiens) (UniProt Q9HC16); experiment: qHTS for inhibitors of Vif-A3G interactions: Validation (AID 588379)
# How it was run: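 HeLa cells stably expressing Vif and A3G-eYFP, 700 cells/well, incubated overnight at 37 deg C, then exposed to compound overnight at 37 deg C. Inhibition of Vif-mediated degradation read as increased yellow fluorescence (Ex 488/Em 500-530) by laser-scanning cytometry.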
# [9] = target: DNA repair nuclease/redox regulator APEX1 (Homo sapiens) (UniProt P27695); experiment: qHTS Validation Assay for Inhibitors of the Human Apurinic/apyrimidinic Endonuclease 1 (APE1) (AID 1705;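 note: TAMRA fluorescence gain over two minutes as APE1 cuts a quenched THF abasic duplex; series mostly up to about 57 µM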)
# How it was run: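 qHTS, 1536-well. APE1 + cpd 15 min RT → 50 nM TAMRA/BHQ-2 THF-abasic dsDNA substrate → kinetic fluorescence, 3 reads/60 s; delta(read3−read1) = reaction progress. No-enzyme buffer = negative control.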
# [10] = Counterscreen for APE1 Inhibitors: Fluorescent Dye Displacement Validation Assay (AID 1707)
# How it was run: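 Thiazole Orange displacement from dsDNA: 250 nM ThO with 50 nM TAMRA-labelled abasic-site (tetrahydrofuran) duplex in 50 mM Tris-HCl pH7.5, 50mM NaCl, 2 mM MgCl2, 0.01% Tween-20. Loss of endpoint fluorescence (ex 480 nm, em 540 nm) flags DNA binders.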
# [11] = target: Endonuclease 4 (Escherichia coli (strain K12)) (UniProt P0A6C1); experiment: Counterscreen for APE1 Inhibitors: qHTS Validation Assay for Inhibitors of Endonuclease IV (AID 1708)
# How it was run: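 Cleavage of a quenched abasic-site DNA duplex (50 nM, 5'-TAMRA, 3'-BHQ-2) by 2 nM enzyme is followed as fluorescence increase. Compounds are preincubated with enzyme 15 min at room temperature before substrate addition.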
# [12] = qHTS for differential inhibitors of proliferation of Plasmodium falciparum line 7G8 (AID 1815);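 note: potency is the fitted concentration of half-maximal effect; parasite growth measured after three days of incubation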
# [13] = qHTS for differential inhibitors of proliferation of Plasmodium falciparum line GB4 (AID 1816); conditions: Potency: Plasmodium falciparum GB4 proliferation inhibition;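 note: parasite growth measured after 72 h incubation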; note: potency is the fitted concentration of half-maximal effect
# [14] = qHTS for differential inhibitors of proliferation of Plasmodium falciparum line W2 (AID 1883); conditions: Potency: Plasmodium falciparum W2 proliferation inhibition;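 note: potency is the fitted concentration of half-maximal effect; parasites grown with compound for 72 h before lysis and staining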
# [15] = target: Ferritin light chain (Equus caballus) (UniProt P02791); experiment: qHTS Validation Assay for Identification of Novel General Anesthetics (AID 2323); note: series mostly up to about 77 µM
# How it was run: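 Fluorescence at 535 nm (excitation 380 nm) reported loss of 1-AMA binding to horse-spleen apoferritin (10 uM) in PBS with 50% saturated 1-aminoanthracene, after 10 min room-temperature incubation with compound; values from Hill fits of normalized response.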
# [16] = target: ATP-dependent DNA helicase Q1 (Homo sapiens) (UniProt P46063); experiment: qHTS Validation Assay for Inhibitors of RecQ-Like Dna Helicase 1 (RECQ1) (AID 2353)
# How it was run: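 50 nM RECQ1T1 preincubated 15 min with compound in Tris pH 8.0 buffer with MgCl2, DTT, Tween-20 and 2.5 ug/ml poly(dI-dC); started with 200 nM TAMRA/BHQ-2 forked duplex and 2 mM ATP. Unwinding read as fluorescence (525/598 nm), two reads 2 h apart.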
# [17] = Quantitative high throughput screen for delayed death inhibitors of the malarial parasite plastid, 48 hour incubation (AID 488752); note: nearly all actives have a fitted effect of over 65% in size
# How it was run: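 One parasite generation (48 h, 37 C, 5% CO2) of luciferase-reporter P. falciparum in erythrocytes is run with test compound; decreased luminescence indicates inhibited growth.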
# [18] = target: M-phase phosphoprotein 8 (Homo sapiens) (UniProt Q99549); experiment: qHTS Validation Assay for Inhibitors for MPP8 Chromodomain Interactions with Methylated Histone Tails (AID 488949);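 note: 50 nM MPP8 with 50 nM peptide preformed then compounds added for 30 min; AlphaScreen signal from MPP8 chromodomain bound to biotinylated H3K9me3 peptide; top concentration of the series differs between compounds; nearly all actives have a fitted effect of over 55% in size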
# How it was run: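 50 nM MPP8 + 50 nM b-H3K9me3 peptide, PBS pH 7.4/0.01% Tween-20, 30 min RT; + cpd 30 min RT; + AlphaScreen donor/Ni-chelate acceptor beads 10 ug/mL final, 30 min dark; luminescence read.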
# [19] = target: Transient receptor potential cation channel subfamily V member 1 (Homo sapiens) (UniProt Q8NER1); experiment: HTS Assay for Compounds that Act as Enhancers of the Vanilloid Receptor 1 (AID 488979)
# How it was run: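 TRPV1 cells loaded with Fluo-8 calcium dye; compound added and Ca2+ signal (ex 480/em 520 nm) followed 3 min, then capsaicin at EC20 added and read 2 more min to detect enhancement.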
# [20] = target: Thyrotropin receptor (Homo sapiens) (UniProt P16473); experiment: qHTS Assay for Antagonists of the Thyroid Stimulating Hormone Receptor (AID 488980); note: series mostly up to about 58 µM
# How it was run: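 Readout is cAMP by HTRF competition between cellular cAMP and cAMP-d2 for a cryptate-labelled antibody. Antagonism was assessed in TSHR-transfected HEK293 cells stimulated with 4 nM TSH (EC80, final) in the presence of RO 20-1724.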
# [21] = target: Thyrotropin-releasing hormone receptor (Homo sapiens) (UniProt P34981); experiment: qHTS for Small Molecule Agonists and Allosteric Enhancers of Human TRH Receptor: Validation Screen for Agonists (AID 493127;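 active = calcium activation more than 3 SD above the typical response in the agonist read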;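 note: intracellular calcium rise by fluo-8 fluorescence before TRH EC20 addition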); conditions: TRH receptor agonist cell assay; at 2 µM; hits give high values
# How it was run: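 Gq-coupled calcium mobilization in TRHR cells after compound addition, monitored kinetically with fluo-8 dye on an FDSS reader.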
# [22] = target: Galactokinase (Homo sapiens) (UniProt P51570); experiment: qHTS Validation Assay for Inhibitors of Human Galactokinase (GALK) (AID 493189)
# How it was run: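 5 nM GALK / 100 uM galactose / 35 uM ATP, 20 mM HEPES pH8.0, 5 mM MgCl2, 60 mM NaCl, 1 mM DTT, 0.01% BSA (final). RT 1 h; Kinase-Glo Plus luminescence.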
# [23] = Validation screen for small molecules that induce DNA re-replication in SW480 colon adenocarcinoma cells (AID 504364)
# How it was run: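 Cells are treated 48 hr with test compound, stained 40 min with Hoechst at 37 C, and scanned for nuclear fluorescence; compounds inducing re-replication increase nuclei with elevated intensity.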
# [24] = qHTS for differential inhibitors of proliferation of Plasmodium falciparum line 3D7 (AID 1876); note: potency is the fitted concentration of half-maximal effect
# [25] = qHTS for differential inhibitors of proliferation of Plasmodium falciparum line D10 (AID 1877);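 note: parasites grown with compound for 72 h before DNA staining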
# [26] = qHTS for differential inhibitors of proliferation of Plasmodium falciparum line HB3 (AID 1886); conditions: Potency: Plasmodium falciparum HB3 proliferation inhibition;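 note: parasites grown with compound for 72 h before SYBR Green readout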
# [27] = Quantitative high throughput screen for delayed death inhibitors of the malarial parasite plastid, 96 hour incubation (AID 488745); note: nearly all actives have a fitted effect of over 70% in size; note: potency is the fitted concentration of half-maximal effect;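 for activity change, negative = inhibition: luciferase-expressing P. falciparum in erythrocytes at 2% hematocrit and 0.1% parasitemia; series mostly up to about 29 µM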
# How it was run: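 Growth of reporter-bearing P. falciparum in red cells is measured after 96 h with compound, covering two erythrocytic cycles. Luminescence from the integrated luciferase serves as the growth signal.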
# [28] = target: Voltage-gated inwardly rectifying potassium channel KCNH2 (Homo sapiens) (UniProt Q12809); experiment: qHTS Assay for Small Molecule Inhibitors of the Human hERG Channel Activity (AID 588834);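 note: top concentration of the series differs between compounds; lower thallium flux fluorescence means stronger hERG block; nearly all actives have a fitted effect of over 50% in size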
# How it was run: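 hERG-BacMam U2OS, 2000 cells/well; 0.7X FluxOR loading 1 hr RT dark; cpd ~10 min 37 °C; stim buffer; FDSS fluorescence 2 min @ 1 s; AC50 Hill fit.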
# Sequence of Ferritin light chain (Equus caballus) (P02791 2-175 limits assumed): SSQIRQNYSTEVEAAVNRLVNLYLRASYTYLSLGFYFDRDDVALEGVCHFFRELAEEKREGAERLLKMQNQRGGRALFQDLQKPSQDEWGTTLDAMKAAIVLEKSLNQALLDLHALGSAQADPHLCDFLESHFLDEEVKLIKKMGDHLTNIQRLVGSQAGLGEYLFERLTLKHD
# Sequence of Rap guanine nucleotide exchange factor 3 (Homo sapiens) (O95398 whole entry, looked up): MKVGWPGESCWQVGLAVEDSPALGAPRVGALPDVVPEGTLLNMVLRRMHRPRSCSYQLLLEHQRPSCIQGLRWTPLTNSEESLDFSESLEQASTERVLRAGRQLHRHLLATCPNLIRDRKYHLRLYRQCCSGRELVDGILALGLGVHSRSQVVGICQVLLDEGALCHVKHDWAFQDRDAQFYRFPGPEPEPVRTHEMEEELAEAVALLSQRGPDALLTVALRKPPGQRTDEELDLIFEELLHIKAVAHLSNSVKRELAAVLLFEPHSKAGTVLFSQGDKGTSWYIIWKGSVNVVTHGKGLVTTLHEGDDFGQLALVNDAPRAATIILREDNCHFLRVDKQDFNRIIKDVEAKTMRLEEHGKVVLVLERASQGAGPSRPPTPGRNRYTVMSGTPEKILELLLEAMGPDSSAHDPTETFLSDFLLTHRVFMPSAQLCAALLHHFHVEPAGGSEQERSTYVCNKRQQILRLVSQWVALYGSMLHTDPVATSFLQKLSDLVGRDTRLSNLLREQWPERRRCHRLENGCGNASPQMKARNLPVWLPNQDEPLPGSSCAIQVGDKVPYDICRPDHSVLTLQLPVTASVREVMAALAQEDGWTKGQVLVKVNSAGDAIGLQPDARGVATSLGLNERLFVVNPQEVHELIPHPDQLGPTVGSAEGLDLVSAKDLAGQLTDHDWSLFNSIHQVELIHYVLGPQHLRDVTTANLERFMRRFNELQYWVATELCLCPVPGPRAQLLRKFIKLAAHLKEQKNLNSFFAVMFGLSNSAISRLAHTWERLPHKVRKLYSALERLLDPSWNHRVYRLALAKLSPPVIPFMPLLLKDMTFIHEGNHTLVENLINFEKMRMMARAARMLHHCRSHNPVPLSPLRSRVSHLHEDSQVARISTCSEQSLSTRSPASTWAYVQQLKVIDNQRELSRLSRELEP
# Sequence of Rap guanine nucleotide exchange factor 4 (Homo sapiens) (Q8WZA2 whole entry, looked up): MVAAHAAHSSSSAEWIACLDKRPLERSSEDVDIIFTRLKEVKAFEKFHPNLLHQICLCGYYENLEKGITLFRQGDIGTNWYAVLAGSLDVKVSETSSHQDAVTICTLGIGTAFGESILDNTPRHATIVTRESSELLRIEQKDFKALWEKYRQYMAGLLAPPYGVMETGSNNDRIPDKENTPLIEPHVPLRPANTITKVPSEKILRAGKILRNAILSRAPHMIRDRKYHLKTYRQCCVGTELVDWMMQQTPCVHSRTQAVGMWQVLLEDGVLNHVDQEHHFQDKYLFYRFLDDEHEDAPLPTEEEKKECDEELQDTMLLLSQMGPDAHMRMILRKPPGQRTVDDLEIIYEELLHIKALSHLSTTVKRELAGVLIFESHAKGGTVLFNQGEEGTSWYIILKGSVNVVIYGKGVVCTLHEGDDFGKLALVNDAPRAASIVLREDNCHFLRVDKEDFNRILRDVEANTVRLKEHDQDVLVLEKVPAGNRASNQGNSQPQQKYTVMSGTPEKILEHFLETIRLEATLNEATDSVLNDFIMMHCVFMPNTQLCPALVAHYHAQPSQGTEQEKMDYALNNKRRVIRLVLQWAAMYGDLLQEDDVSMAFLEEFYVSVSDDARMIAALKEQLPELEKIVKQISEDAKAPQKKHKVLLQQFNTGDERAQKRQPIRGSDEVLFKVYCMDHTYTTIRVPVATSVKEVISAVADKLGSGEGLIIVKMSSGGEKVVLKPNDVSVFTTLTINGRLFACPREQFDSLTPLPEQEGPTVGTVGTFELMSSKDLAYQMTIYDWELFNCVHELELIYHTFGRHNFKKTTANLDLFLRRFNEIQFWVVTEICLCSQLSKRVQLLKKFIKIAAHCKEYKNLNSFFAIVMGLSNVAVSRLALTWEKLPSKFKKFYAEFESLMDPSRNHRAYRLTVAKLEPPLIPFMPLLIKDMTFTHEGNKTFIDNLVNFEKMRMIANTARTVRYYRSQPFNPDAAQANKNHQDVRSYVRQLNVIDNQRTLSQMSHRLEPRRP
# Sequence of Thyrotropin receptor (Homo sapiens) (P16473 whole entry, looked up): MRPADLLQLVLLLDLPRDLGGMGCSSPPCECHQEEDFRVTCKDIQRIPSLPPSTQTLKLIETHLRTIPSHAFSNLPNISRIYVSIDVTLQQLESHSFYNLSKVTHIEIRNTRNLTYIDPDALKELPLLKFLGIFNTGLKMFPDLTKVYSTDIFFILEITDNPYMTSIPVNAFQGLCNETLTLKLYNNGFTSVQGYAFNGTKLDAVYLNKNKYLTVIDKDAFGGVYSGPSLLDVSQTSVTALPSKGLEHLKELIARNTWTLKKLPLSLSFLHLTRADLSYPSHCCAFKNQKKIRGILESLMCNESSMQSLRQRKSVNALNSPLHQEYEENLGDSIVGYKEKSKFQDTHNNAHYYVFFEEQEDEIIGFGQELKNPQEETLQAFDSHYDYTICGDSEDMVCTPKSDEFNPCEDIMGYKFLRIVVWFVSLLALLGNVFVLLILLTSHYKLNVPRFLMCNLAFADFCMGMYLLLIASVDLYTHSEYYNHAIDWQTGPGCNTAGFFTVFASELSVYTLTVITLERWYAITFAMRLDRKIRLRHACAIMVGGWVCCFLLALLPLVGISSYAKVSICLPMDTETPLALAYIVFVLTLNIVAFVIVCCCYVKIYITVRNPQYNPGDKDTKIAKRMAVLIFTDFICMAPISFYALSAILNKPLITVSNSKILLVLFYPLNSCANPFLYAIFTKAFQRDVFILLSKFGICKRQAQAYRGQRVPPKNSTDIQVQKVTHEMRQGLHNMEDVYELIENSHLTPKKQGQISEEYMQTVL
# Sequence of Galactokinase (Homo sapiens) (P51570 whole entry, looked up): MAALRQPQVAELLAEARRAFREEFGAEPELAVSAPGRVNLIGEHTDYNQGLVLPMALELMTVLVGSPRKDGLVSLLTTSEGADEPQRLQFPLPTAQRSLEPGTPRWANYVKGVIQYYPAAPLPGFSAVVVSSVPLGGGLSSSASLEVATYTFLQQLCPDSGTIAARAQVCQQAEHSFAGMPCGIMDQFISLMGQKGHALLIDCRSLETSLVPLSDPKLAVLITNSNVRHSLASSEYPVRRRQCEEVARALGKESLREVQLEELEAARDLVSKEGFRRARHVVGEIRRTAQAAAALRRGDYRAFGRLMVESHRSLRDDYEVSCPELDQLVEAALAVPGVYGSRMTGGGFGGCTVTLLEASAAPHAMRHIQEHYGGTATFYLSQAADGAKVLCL
# Sequence of Thyrotropin-releasing hormone receptor (Homo sapiens) (P34981 whole entry, looked up): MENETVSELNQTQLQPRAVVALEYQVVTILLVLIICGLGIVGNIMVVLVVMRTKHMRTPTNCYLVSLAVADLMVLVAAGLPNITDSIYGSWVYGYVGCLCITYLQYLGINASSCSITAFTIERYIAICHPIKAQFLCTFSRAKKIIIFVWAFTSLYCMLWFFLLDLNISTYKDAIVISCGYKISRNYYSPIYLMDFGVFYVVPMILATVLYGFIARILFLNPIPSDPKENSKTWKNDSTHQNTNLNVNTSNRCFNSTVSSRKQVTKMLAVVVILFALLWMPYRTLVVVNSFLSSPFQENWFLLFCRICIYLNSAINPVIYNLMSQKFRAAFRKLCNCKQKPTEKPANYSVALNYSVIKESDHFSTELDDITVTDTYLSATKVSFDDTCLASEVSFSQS
# Sequence of ATP-dependent DNA helicase Q1 (Homo sapiens) (P46063 whole entry, looked up): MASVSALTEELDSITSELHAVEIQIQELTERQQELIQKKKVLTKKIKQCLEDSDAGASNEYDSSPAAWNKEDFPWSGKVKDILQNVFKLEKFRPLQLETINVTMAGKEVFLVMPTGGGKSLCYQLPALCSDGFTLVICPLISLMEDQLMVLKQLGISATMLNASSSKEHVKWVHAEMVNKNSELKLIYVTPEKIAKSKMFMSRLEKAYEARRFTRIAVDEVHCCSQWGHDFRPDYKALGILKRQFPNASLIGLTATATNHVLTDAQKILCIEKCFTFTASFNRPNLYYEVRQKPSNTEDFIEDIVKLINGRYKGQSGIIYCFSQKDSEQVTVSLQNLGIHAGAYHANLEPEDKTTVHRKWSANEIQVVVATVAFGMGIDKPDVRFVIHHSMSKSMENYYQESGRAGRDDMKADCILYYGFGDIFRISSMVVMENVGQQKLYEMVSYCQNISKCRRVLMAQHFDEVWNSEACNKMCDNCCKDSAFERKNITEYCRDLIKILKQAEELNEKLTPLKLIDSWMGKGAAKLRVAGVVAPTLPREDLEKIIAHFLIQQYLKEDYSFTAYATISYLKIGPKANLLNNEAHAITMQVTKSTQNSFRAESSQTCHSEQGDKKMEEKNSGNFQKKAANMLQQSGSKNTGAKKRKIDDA
# Sequence of DNA repair nuclease/redox regulator APEX1 (Homo sapiens) (P27695 whole entry, looked up): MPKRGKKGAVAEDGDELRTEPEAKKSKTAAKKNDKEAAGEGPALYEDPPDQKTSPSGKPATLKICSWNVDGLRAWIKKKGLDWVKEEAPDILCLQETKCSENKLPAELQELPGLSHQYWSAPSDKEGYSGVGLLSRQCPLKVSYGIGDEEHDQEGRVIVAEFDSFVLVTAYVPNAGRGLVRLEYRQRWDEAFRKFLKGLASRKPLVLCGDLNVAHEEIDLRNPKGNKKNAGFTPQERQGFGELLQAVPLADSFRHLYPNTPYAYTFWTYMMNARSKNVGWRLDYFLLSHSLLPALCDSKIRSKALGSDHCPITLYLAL
# Sequence of DNA dC->dU-editing enzyme APOBEC-3G (Homo sapiens) (Q9HC16 whole entry, looked up): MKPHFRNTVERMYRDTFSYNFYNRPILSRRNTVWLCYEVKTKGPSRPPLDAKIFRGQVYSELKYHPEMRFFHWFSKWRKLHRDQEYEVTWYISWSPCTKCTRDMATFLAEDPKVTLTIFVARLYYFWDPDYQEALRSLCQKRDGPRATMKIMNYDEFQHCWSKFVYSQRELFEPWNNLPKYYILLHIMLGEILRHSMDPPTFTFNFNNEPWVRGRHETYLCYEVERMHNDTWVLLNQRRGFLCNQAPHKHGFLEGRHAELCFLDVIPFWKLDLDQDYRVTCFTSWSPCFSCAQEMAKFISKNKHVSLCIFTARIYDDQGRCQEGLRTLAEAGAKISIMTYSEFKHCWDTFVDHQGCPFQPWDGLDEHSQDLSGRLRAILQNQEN
structure (smiles),measurement,setting,value
O=S(=O)(c1ccccc1)c1nc(Nc2cccc(O)c2)sc1Cl,Potency,[1],inactive
same,Potency,[2],inactive
O=C(NCc1ccc(OC(F)(F)F)cc1)c1cccc2c1C(=O)c1ccc(N3CCCC3)cc1S2(=O)=O,Potency,[1],inactive
same,activation,[3],20% [at 30.8 µM]
Oc1ccc(Br)cc1CNc1cccc2cccnc12,Potency,[1],33.8 µM (active)
same,Potency,[2],inactive
Cc1ccnc(NCc2cccc3ccccc23)c1,Potency,[1],inactive
same,Potency,[2],inactive
same,Potency,[3],inactive
CC1CCCN(C(=O)c2ccc(-c3ccccc3Cl)o2)C1 (configuration not stated),Potency,[1],inactive
same,Potency,[2],inactive
COc1cccc(Cn2c(=O)c3ccccc3n3nc(C)cc23)c1,Potency,[1],inactive
same,Potency,[2],inactive
CN(C)/C=C1\C=C2C(=O)c3ccccc3N2C1=O,Potency,[4],5.01 µM (active)
same,Potency,[3],10 µM (active)
COc1ccc2sc(N(Cc3cccnc3)C(=O)c3ccco3)nc2c1,Potency,[1],inactive
COc1ccc(/C=C/C(=O)c2cccs2)c(OC)c1,Potency,[5],6.31 µM (active)
same,outcome,[6],inactive
same,Potency,[7],inactive
same,outcome,[8],inactive
same,Potency,[1],inactive
O=C1OC(c2ccccc2)(c2ccc(O)cc2)c2ccccc21 (configuration not stated),"activity change, negative = inhibition",[2],-9.22% [at 30.8 µM]
CN(C)/C=C/c1onc(-c2c(Cl)cccc2Cl)c1C#N,Potency,[2],inactive
same,Potency,[3],inactive
CC(=O)SC1CC2=CC(=O)CC[C@]2(C)C2CC[C@@]3(C)[C@@H](CC[C@@]34CCC(=O)O4)C12 (some centres not stated),Potency,[9],inactive
same,outcome,[10],inactive
same,Potency,[11],inactive
same,Potency,[12],11.2 µM (active)
same,Potency,[13],7.94 µM (active)
same,Potency,[14],7.08 µM (active)
same,outcome,[15],inactive
same,outcome,[16],inactive
same,Potency,[17],inactive
same,Potency,[18],inactive
same,outcome,[19],inactive
same,outcome,[20],inactive
same,activation,[21],1.19%
same,outcome,[22],inactive
same,Potency,[23],inactive
O=C(NCCC1CCCCN1S(=O)(=O)c1ccc(Cl)cc1)C(=O)NCc1ccco1 (configuration not stated),Potency,[3],89.1 µM (active)
CN1c2ccsc2/C(=N/Nc2ccccc2)CS1(=O)=O,Potency,[2],inactive
CC[C@H](C)C(=O)O[C@H]1CCC=C2C=C[C@H](C)[C@H](CC[C@@H]3C[C@H](O)CC(=O)O3)C21 (some centres not stated),Potency,[9],inactive
same,outcome,[10],inactive
same,Potency,[11],inactive
same,Potency,[13],inactive
same,Potency,[24],inactive
same,Potency,[25],inactive
same,Potency,[26],inactive
same,outcome,[15],inactive
same,outcome,[16],inactive
same,Potency,[27],inactive
same,Potency,[17],inactive
same,Potency,[18],inactive
same,outcome,[20],inactive
same,activation,[21],-5%
same,outcome,[22],inactive
same,Potency,[23],inactive
COc1cc(C)nc(N2CCCC(C(=O)Nc3cc(Cl)ccc3OC)C2)n1 (configuration not stated),Potency,[2],inactive
COc1ccc(/C=N/n2cnc3c([nH]c4ccc(F)cc43)c2=O)cc1CN1CCCC1,Potency,[3],inactive
Nc1nc(Cl)nc2c1ncn2[C@@H]1O[C@H](CO)[C@H](O)[C@H]1O,outcome,[10],inactive
same,Potency,[11],inactive
same,Potency,[13],11.2 µM (active)
same,Potency,[24],7.08 µM (active)
same,outcome,[15],inactive
same,outcome,[16],inactive
same,Potency,[27],5.22 µM (active)
same,outcome,[19],inactive
same,outcome,[20],inactive
same,activation,[21],1.31%
same,outcome,[22],inactive
same,Potency,[23],inactive
same,Potency,[28],inactive
